Screening results deposited in PubChem BioAssay by National Center for Advancing Translational Sciences (NCATS).
Compounds with a hit are over-represented: about 5.8% of the library has one in this group of screens.
SW480 rerep: inducers of DNA re-replication in SW480 colon cancer cells; SW480 DNA re-replication, Hoechst DNA content imaging, 48 h; Potency, µM (titrated, usually from 46.1 µM), for the others: at the top dose re-replication activation, actives largely listed as activators; 1.8% of 340,000 active; note: % of control where 0% means no effect; nearly all actives have a fitted effect of over 55% in size
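Cells (250 per well) received 23 nL compound or DMSO by pin tool and were kept 48 hr at 37 C, 5% CO2. Nuclei were then stained with Hoechst for 40 min and scanned for DNA content.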
KB-3-1 cytotox: kills parental KB-3-1 adenocarcinoma cells; KB-3-1 viability, CellTiter-Glo ATP luminescence, 72 h; Potency, µM (titrated, usually from 46.1 µM), usual class: cytotoxic; 1.4% of 400,000 active; note: % is set by controls: 0 for no effect and ±100 for the full control effect; nearly all actives have a fitted effect of over 60% in size
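Cytotoxicity measured as CellTiter-Glo luminescence after 72 h at 37 C. Compound titrations were pinned onto drug-naive KB-3-1 parental adenocarcinoma cells grown in DMEM with 10% FBS, and normalized data fitted to concentration-response curves.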
MCF10A rerep: DNA re-replication induction in MCF 10a cells; Potency, µM (titrated, usually from 46.1 µM), inactives show at the top dose activity, positive = re-replication, most hits filed as activators; MCF 10A DNA re-replication, Hoechst nuclear intensity, 48 h; 2.9% of 350,000 active; note: % of control where 0% means no effect; nearly all actives have a fitted effect of over 50% in size
PINK1 expr mod: changes PINK1 expression. PINK1 immunofluorescence, high-content cytometry, 24 h. Potency, µM (titrated, usually from 76.6 µM), inactives show top-dose activation (PINK1 increase), most hits filed as activators. 0.2% of 410,000 active. AID 624263; active = well fitted activation curve with a large enough effect; inconclusive = small, poorly fitted or top-dose-only effect; cell line not stated here; note: % of control where 0% means no effect; nearly all actives have a fitted effect of over 65% in size
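PINK1 protein level read as immunofluorescence by microplate cytometer in a fixed, stained stable cell line after 24 h exposure to five compound concentrations, with CCCP as control.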
ALOX12 inh: ALOX12 (human) lipoxygenase inhibition. 1.1% of 580,000 active. P18054. purified 12hLO, xylenol orange hydroperoxide absorbance. Potency, µM (series often up to 108 µM), for inactives: top-dose activity change, negative = inhibition, actives largely listed as inhibitors; note: % is set by controls: 0 for no effect and ±100 for the full control effect
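Purified human 12hLO at 150 nM in 25 mM Hepes, 0.01% Triton X-100, pH 7.0, preincubated 15 min at room temperature with compound. Reaction started with 40 uM arachidonic acid, 30 min at room temperature. Hydroperoxide measured by Fe-xylenol orange, 573/405 nm absorbance ratio.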
KB-V1 MDR tox: kills drug-selected multidrug resistant KB-V1 cells; KB-V1 MDR cells viability, CellTiter-Glo, 72 h; Potency, µM (top dose mostly 46.1 µM), hits mostly cytotoxic; 3.4% of 400,000 active; AID 1347076; note: % is set by controls: 0 for no effect and ±100 for the full control effect; nearly all actives have a fitted effect of over 60% in size
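In this primary screen, KB-V1 cells overexpressing P-gp are incubated with library compounds (lowest to highest concentration) for 72 h at 37 degrees C before a luminescent ATP viability read.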
Starred values were filed as active, the others as inactive; i = inactive; ? = inconclusive; / = not tested or not shown; [ ] = another dose, or the depositor's remark. Unless noted, calls come from the whole dose curve; as a rule, active = well fitted curve in the direction sought with a large enough effect; inconclusive = small, poorly fitted or top-dose-only effect, or another doubt; inactive = no such curve, though single readings can be large; an effect the other way counts as inactive or inconclusive. Potency is the fitted concentration of half-maximal effect.

SMILES | SW480 rerep | KB-3-1 cytotox | MCF10A rerep | PINK1 expr mod | ALOX12 inh | KB-V1 MDR tox
COc1cc(C(=O)Nc2ccc3c(c2)nc(C)n3C)cc(OC)c1OC | 15µM* | 4.1µM* | 25% | 11% | 0% | i
COc1ccccc1C(C[N+](=O)[O-])c1c(N)n(C)c(=O)n(C)c1=O (centres undefined) | ? | ? | ? | -1% | ? | 7.3µM*
CCc1ccc(OCCCC(=O)Nc2cccc(C(=O)O)c2)cc1 | 23µM* | i | 6% | -1% | 9% | i
CC(=O)N1CCc2c(sc(NC(=O)c3ccc([N+](=O)[O-])o3)c2C#N)C1 | 2.3µM* | ? | 1.5µM* | -1% | ? | i
Cc1cn2nc(C(=O)N3CCCCC3)cc2c(N(C)Cc2ccccc2)n1 | / | / | / | / | 10% | /
CN(C)c1cc[n+](CC(=O)Nc2ccc(Cl)c([N+](=O)[O-])c2)cc1 | 3% | 6.5µM* | ? | 5% | 0% | i
COc1ccc(NC(=O)C2Cc3c(-c4cccc(C(C)=O)c4)ccnc3O2)cc1 (centres undefined) | / | 4.1µM* | / | 3% | -2% | ?
Nc1c(C(=O)NCc2ccco2)c2nc3ccccc3nc2n1CCc1ccccc1 | 7.3µM* | i | 1.8µM* | 3% | ? | ?
COc1ccc(-c2cc(C(F)(F)F)n3nc(C(=O)NCCCn4ccnc4)cc3n2)cc1 | ? | i | 13µM* | 3% | 402% | i
CCNC(=O)c1c(NC(=O)c2nc(SCC)ncc2Cl)sc2c1CCCC2 | / | ? | / | 1% | / | i
CCOC(=O)COc1ccc(Br)cc1/C=C/c1[nH]c(=O)[nH]c(=O)c1[N+](=O)[O-] | ? | i | ? | -3% | -28% | i
N#Cc1nc(C2CC2)oc1N1CCN(C(=O)c2ccc(F)c(F)c2)CC1 | / | / | / | / | 22% | /
Cc1nccn1-c1ccc(CNC(=O)C(c2ccc(F)cc2)N(C)C)cc1 (centres undefined) | / | / | / | / | 25% | /
CC1=NN(C(=O)c2ccc(Cn3cc(Br)c([N+](=O)[O-])n3)o2)C(O)(C(F)(F)F)C1 (centres undefined) | 10µM* | i | -2% | -1% | 0% | i
Oc1c(Br)cc(Br)cc1CNc1cccc2cccnc12 | ? | i | ? | 5% | 14µM* | i
Cc1ccc2[nH]c(=O)c(CN(CC3CCCO3)S(=O)(=O)c3cccc4nsnc34)cc2c1 (centres undefined) | 0% | i | -2% | -2%[38.3 µM] | 14% | i
COc1ccccc1OCC(O)Cn1c(=N)n(Cc2ccccc2)c2ccccc21 (centres undefined) | ? | 16µM* | ? | -3% | -19% | ?
CC(=O)c1ccc(NS(=O)(=O)c2ccc3ccccc3c2)cc1 | -11% | i | 7% | 0% | 14% | 16µM*
Cn1c(=O)c2c(nc(NCCCn3ccnc3)n2Cc2ccc(F)cc2)n(C)c1=O | / | / | / | / | 5% | /
COc1ccc(C(=O)NCCNc2nc3c(C)cccc3cc2C#N)cc1OC | 2.6µM* | ? | 0.58µM* | 0% | i | i
Cc1ccc(CNc2nc3ccccc3nc2NS(=O)(=O)c2ccccc2)cc1 | / | / | / | / | 10% | /
CCOC(=O)Cc1csc(NC(=O)NC2(C(F)(F)F)Oc3cc(Cl)c(Cl)cc3O2)n1 | 9% | ? | 3% | 17% | 0.63µM* | i
Cc1ccc(C(=O)NC(=S)NCC2CCCO2)cc1Br (centres undefined) | ? | i | 4% | 2% | 28µM* | i
Clc1ccc(COn2c(-c3ccc(Cl)cc3)nc3ccccc32)cc1 | ? | i | 16µM* | 29%[38.3 µM] | -28% | 18µM*
CCCNC(=O)Nc1ccccc1CC(N)=O | / | / | / | / | 59% | /
CCCOc1ccc(C2C(=O)N(C3CCCCC3)CC(=O)N2C2CCCCC2)cc1OC (centres undefined) | / | i | / | 3% | 0% | i
C=CCNC(=O)/C(C#N)=C\c1cc(Cl)c(O)c(OCC)c1 | ? | i | -51% | 2% | 4% | i
CC(NC(=O)CSCc1cccc(Br)c1)C1CC2CCC1C2 (centres undefined) | / | / | / | / | 2% | /
